Rtt109 Vps75: inhibitors of C. albicans Rtt109/Vps75 HAT, primary screen, biochemical, ThioGlo CoA-SH fluorescence, plate reader; purified Rtt109/Vps75, 4 h; AID 540336, 2011; 330,000 compounds, 0.16% hits; inhibition, % at 34.9 µM; Histone acetyltransferase RTT109 (Candida albicans (strain SC5314 / ATCC MYA-2876)), …;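 active means inhibition of at least 50% in every replicate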
Target sequence (Q5AAJ8 whole entry, looked up): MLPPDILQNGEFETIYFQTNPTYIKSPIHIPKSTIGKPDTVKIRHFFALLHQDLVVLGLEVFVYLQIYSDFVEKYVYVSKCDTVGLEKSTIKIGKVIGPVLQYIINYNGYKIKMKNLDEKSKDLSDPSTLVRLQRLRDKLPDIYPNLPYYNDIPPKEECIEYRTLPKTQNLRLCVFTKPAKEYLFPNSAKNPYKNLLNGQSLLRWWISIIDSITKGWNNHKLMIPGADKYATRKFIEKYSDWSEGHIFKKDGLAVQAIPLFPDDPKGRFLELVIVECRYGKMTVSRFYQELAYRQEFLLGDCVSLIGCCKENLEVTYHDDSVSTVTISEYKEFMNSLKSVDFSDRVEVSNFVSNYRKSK
esBAF inh: Bmi1 luciferase reporter increase in mESCs, primary screen, esBAF inhibitor project, mouse ES cells, Bmi1 luciferase knock-in, single point. 24 h; 100% = twice the neutral-well signal. reporter increase, % at 12.5 µM. 350,000 compounds, 2% hits; in the data active means activation above about 40%;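 further: 0% = median of the plate's neutral control wells and 100% = double that signal; a rise in the Bmi1 reporter signal indicates esBAF inhibition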
CDK5 p35 inh: inhibitors of human CDK5/p35 kinase, primary screen, biochemical, single concentration | AID 488839, 2010 | 330,000 compounds, 0.01% hits | inhibition, % at 10 µM | Cyclin-dependent kinase 5 (Homo sapiens) + Cyclin-dependent kinase 5 activator 1 (Homo … | Recombinant CDK5/p35, ADP-Glo luminescence, 60 min;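 active means highest replicate inhibition of at least 50% and at least 75% of replicates reaching 50%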;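 further: plate controls were DMSO neutral control for no effect and GW8510 at 10 µM for full effect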
dFosB act: activators of delta FosB homodimer, primary screen, biochemical, fluorescence polarization, TAMRA-CDK5 oligo, single point | Protein FosB (Mus musculus), P13346 | purified delta FosB; percent of positive-control signal above neutral wells | activation, % at 25 µM | 340,000 compounds, 0.99% hits;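 active means mean activation above about 17%, with every replicate also reaching it, limit read from the data, passing the limit was not always enough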
Target sequence (P13346 whole entry, looked up): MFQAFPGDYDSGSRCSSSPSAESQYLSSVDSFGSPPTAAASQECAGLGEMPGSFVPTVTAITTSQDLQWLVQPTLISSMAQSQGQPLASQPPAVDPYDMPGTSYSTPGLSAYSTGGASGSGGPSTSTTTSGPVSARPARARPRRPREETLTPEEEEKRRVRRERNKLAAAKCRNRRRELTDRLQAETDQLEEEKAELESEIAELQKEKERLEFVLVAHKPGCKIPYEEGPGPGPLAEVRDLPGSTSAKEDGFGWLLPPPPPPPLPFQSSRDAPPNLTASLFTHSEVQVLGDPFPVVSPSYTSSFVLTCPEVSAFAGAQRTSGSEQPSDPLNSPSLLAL
SMARCA2 act: SMARCA2 (BRM) function activators, primary screen, cell-based, luminescence, high throughput. 370,000 compounds, 1% hits. activation, % at 9.1 µM. MG213 cells, MMTV-luciferase reporter, dexamethasone, overnight. AID 652017, 2013; in the data active means activation above about 7.8%;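 further: 0% = vehicle wells and 100% = reference activator wells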
Dyrk1A ADPGlo: rat Dyrk1A kinase inhibitors, primary screen, biochemical, single point, plate reader; Dual specificity tyrosine-phosphorylation-regulated kinase 1A (Rattus norvegicus), Q63470; ADP-Glo luminescence, NFATc1 peptide; inhibition, % at 12.5 µM; 310,000 compounds, 0.43% hits; AID 504441, 2011; in the data active means inhibition above about 50%;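 further: plate controls were vehicle with enzyme for no effect and no enzyme for full effect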
SMARCA2 act conf: SMARCA2 (BRM) function activators, confirmation, cell-based, luminescence, triplicate; shares compounds with SMARCA2 act; MG213 cells, MMTV-luciferase with dexamethasone, overnight; MG213 cells expressing E1A, Rb sequestered; DMSO wells 0%, reference activator 100%; activation, % at 9.1 µM; 3,500 compounds, 30% hits; AID 652260, 2013;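 active means activation above its plate's cutoff, the mean activation of tested wells plus 3 SD, cut at about 7.9% in these data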
VP16 Luc act: GAL4-VP16 luciferase reporter activation, counter-screen for SMARCA2 (BRM) activator project, cell-based, pG5luc, luminescence, high throughput | 3,500 compounds, 41% hits | shares compounds with SMARCA2 act | activation, % at 9.1 µM | HEK293 GAL4-VP16 pG5luc reporter; scaled: DMSO wells 0%, SAHA wells 100%;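 active means activation above the solvent-only control well mean plus 3 SD, averaged across control plates, cut at about 5.2% in these data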
* = called active by the depositor; nt = no result given; ! = not confirmed by another sample. In the library only some 3.2% were active in any assay of this set; here they are far more common.

SMILES | Rtt109 Vps75 | esBAF inh | CDK5 p35 inh | dFosB act | SMARCA2 act | Dyrk1A ADPGlo | SMARCA2 act conf | VP16 Luc act
CCc1nc2ccc(C(=O)N(C)Cc3ccccc3)cn2c1N(C)Cc1ccc(OC)cc1 | nt | 3 | nt | nt | 9.9* | nt | 4 | 1
Clc1ccc(-c2c[nH]c3ccccc23)nn1 | 2 | 27 | 1 | 0 | 2 | 0 | nt | nt
COc1ccc(NC(=O)O/N=C/c2ccccc2Cl)cc1 | 10 | nt | 1 | 6 | 10* | -2 | 4 | 3
COc1ccc(CN=C2NN=C(c3ccc(Cl)cc3)CS2)cc1 | -3 | nt | 0 | -4 | -1 | nt | nt | nt
COCC(=O)Nc1ccc2c(c1)C(=O)N(C)[C@@H]1CC[C@@H](CC(=O)NC3Cc4ccccc4C3)O[C@@H]1CO2 | nt | -1 | nt | nt | nt | nt | nt | nt
O=C(CCN1C(=O)/C(=C\c2ccccc2)SC1=S)NNC(=O)c1ccncc1 | nt | nt | nt | nt | 9.7* | nt | -5 | 0
O=C(C[C@@H]1C[C@@H]2c3cc(NC(=O)C4CCC4)ccc3O[C@@H]2[C@H](CO)O1)NCCc1ccccc1 | nt | -3 | nt | nt | nt | nt | nt | nt
O=C(NC(=S)Nc1ccc(Br)cn1)c1cccnc1 | 10 | nt | 1 | 8 | 8.3* | -7 | 9.8* | 0
Brc1ccc(-c2nnc(-c3ccccc3Br)o2)cc1 | 0 | 2 | 1 | 1 | 8.4* | 4 | 6 | 13*
C[C@@H]1CN([C@@H](C)CO)C(=O)c2cc(NS(=O)(=O)c3cn(C)cn3)ccc2O[C@@H](C)CCCCO[C@H]1CN(C)C(=O)CCCN(C)C | nt | 0 | nt | nt | nt | nt | nt | nt
Cc1ccc(-c2noc(-c3ccoc3C)n2)cc1 | nt | 34 | -1 | -7 | 10* | 2 | 8.2* | 10*
CCn1c(SCC(=O)NCc2ccccc2)nc2ccccc2c1=O | 8 | -5 | -1 | -5 | -2 | 3 | nt | nt
C[C@@H]1CN([C@H](C)CO)S(=O)(=O)c2ccc(C#CCN(C)C)cc2O[C@H]1CN(C)Cc1ccc2c(c1)OCO2 | nt | -15 | nt | nt | nt | nt | nt | nt
COc1ccc(-n2nc(C(=O)NCC(=O)NC(C)C)c3ccccc3c2=O)cc1Cl | -3 | -2 | 2 | -17 | -2 | 1 | nt | nt
Cc1ccccc1S(=O)(=O)N[C@H]1CC[C@H](CCn2cc(-c3ccc(F)cc3)nn2)O[C@@H]1CO | nt | -3 | nt | nt | nt | nt | nt | nt
C[C@H]1CN(c2ccc(N3CCNC[C@@H]3C)cc2C#N)CCN1Cc1ccccc1 | nt | nt | nt | nt | 11* | nt | -2 | 0
COc1ccc(-c2cc(-c3ccccc3O)[nH]n2)cc1OC | 14 | 87* | -1 | 6 | 13* | 10 | 18* | 14*
C[C@@H]1CN([C@@H](C)CO)S(=O)(=O)c2ccc(C3=CCCCC3)cc2O[C@@H]1CN(C)Cc1ccncc1 | nt | 1 | nt | nt | nt | nt | nt | nt
CC(C)c1ccc(NC(=O)c2ccc(Br)o2)cc1 | 5 | nt | -1 | -10 | 3 | 3 | nt | nt
C[C@@H]1CN([C@H](C)CO)C(=O)c2cc(C#CCN(C)C)cnc2O[C@@H]1CN(C)C(=O)c1ccc2c(c1)OCO2 | nt | -2 | nt | nt | nt | nt | nt | nt
COc1cccc(/C=C/c2ccc3cccc(O)c3n2)c1 | -4 | -62 | 1 | -4 | 14* | 1 | -3 | 23*
NS(=O)(=O)c1ccc2nc(NC(=O)c3ccc(Br)o3)sc2c1 | -12 | nt | -1 | -8 | 8.3* | -3 | 1 | 4
O=C(Nc1ccccc1F)N[C@H]1C=C[C@@H](CC(=O)N2CCCCC2)O[C@H]1CO | nt | 2 | nt | nt | nt | nt | nt | nt
COCC(=O)Nc1ccc2c(c1)[C@@H]1C[C@@H](CC(=O)NCCc3ccccc3)O[C@@H](CO)[C@@H]1O2 | nt | 3 | nt | nt | nt | nt | nt | nt
O=C(C[C@H]1C[C@@H]2c3cc(NC(=O)NC4CCCCC4)ccc3O[C@@H]2[C@@H](CO)O1)NCc1ccccc1 | nt | 5 | nt | nt | nt | nt | nt | nt
SMILES | Rtt109 Vps75 | esBAF inh | CDK5 p35 inh | dFosB act | SMARCA2 act | Dyrk1A ADPGlo | SMARCA2 act conf | VP16 Luc act
COc1cc(/C=C2\CC/C(=C\c3cc(OC)c(O)c(OC)c3)C2=O)cc(OC)c1O | 9 | nt | 1 | -54 | 11* | 2 | 34* | 3
O=C(Nc1ccc2c(c1)OCCO2)N1CCOCC1 | 16 | nt | 2 | 3 | 9.7* | nt | 0 | 3
O=S(=O)(NNc1ccc(Cl)nn1)c1ccc(F)cc1 | -1 | nt | -1 | -3 | 8.4* | -4 | 1 | 1
C[C@@H]1CN([C@H](C)CO)C(=O)Cc2cc(NC(=O)Nc3ccc(F)cc3)ccc2O[C@H]1CN(C)S(=O)(=O)c1ccc(Cl)cc1 | nt | 0 | nt | nt | nt | nt | nt | nt
N#C/C(=N/Nc1ccccc1F)C(=N)N1CCOCC1 | 6 | 9 | -1 | 2 | 9.4* | 14 | 11* | 3
CCC(=O)N(C)C[C@@H]1Oc2cc(C#CCC3CCCC3)ccc2S(=O)(=O)N([C@@H](C)CO)C[C@@H]1C | nt | 0 | nt | nt | nt | nt | nt | nt
O=C(c1cc2c(c(-c3cccc(-c4ccc(F)cc4)c3)n1)[C@H](CCO)N(C(=O)c1ccc3c(c1)OCO3)C2)N1CCOCC1 | nt | nt | nt | nt | -1 | nt | nt | nt
CCCNC(=O)N1C[C@@H](O)COC[C@@H]2O[C@H](CC(=O)O)CC[C@H]21 | nt | -2 | nt | nt | nt | nt | nt | nt
CCC(Sc1nc2ccccc2c(=O)n1CC1CCCO1)C(=O)NCc1cccnc1 (configuration not stated) | 4 | nt | -2 | 3 | 8.3* | -2 | 0 | 0
C[C@@H]1CN([C@H](C)CO)C(=O)c2cc(-c3ccc(F)cc3)cnc2O[C@@H]1CN(C)C(=O)Nc1ccc(F)cc1 | nt | 4 | nt | nt | nt | nt | nt | nt
Cc1ccccc1N=Nc1c(C)[nH]n(C(N)=S)c1=O | -7 | 12 | -1 | -3 | 14* | -4 | 0 | 2
O=C(Nc1ccc(CN2CCOCC2)cc1)c1cccs1 | -4 | 14 | 0 | -12 | 8.5* | -2 | 6 | 5
CCNC(=O)Nc1nc2ccccc2s1 | -11 | nt | -2 | 0 | 7 | 18 | nt | nt
O=C(Nc1cccc(C(F)(F)F)c1)C(=O)N1CCCCC1 | 9 | 23 | 2 | -2 | 9.5* | -3 | 2 | 3
COc1cc(/C=C/c2ccc3cccc(O)c3n2)cc(Cl)c1OC | 4 | -4 | 2 | -13 | 12* | 5 | -6 | 34*
CCN(C1CCCCC1)S(=O)(=O)c1ccc(-n2cnnn2)c(C)c1 | 0 | 3 | 0 | -6 | 9.3* | -8 | -4 | 2
